Among the data in the supplement of paper PMC10849652 are log2 fold change values, retold here.

Targets with a hit are over-represented here; the source holds about 7,900 in all. About 0.6% of all pairs of compound and target were hits.

Chain of UniProt Q7Z3K3 (Q7Z3K3 whole entry, looked up): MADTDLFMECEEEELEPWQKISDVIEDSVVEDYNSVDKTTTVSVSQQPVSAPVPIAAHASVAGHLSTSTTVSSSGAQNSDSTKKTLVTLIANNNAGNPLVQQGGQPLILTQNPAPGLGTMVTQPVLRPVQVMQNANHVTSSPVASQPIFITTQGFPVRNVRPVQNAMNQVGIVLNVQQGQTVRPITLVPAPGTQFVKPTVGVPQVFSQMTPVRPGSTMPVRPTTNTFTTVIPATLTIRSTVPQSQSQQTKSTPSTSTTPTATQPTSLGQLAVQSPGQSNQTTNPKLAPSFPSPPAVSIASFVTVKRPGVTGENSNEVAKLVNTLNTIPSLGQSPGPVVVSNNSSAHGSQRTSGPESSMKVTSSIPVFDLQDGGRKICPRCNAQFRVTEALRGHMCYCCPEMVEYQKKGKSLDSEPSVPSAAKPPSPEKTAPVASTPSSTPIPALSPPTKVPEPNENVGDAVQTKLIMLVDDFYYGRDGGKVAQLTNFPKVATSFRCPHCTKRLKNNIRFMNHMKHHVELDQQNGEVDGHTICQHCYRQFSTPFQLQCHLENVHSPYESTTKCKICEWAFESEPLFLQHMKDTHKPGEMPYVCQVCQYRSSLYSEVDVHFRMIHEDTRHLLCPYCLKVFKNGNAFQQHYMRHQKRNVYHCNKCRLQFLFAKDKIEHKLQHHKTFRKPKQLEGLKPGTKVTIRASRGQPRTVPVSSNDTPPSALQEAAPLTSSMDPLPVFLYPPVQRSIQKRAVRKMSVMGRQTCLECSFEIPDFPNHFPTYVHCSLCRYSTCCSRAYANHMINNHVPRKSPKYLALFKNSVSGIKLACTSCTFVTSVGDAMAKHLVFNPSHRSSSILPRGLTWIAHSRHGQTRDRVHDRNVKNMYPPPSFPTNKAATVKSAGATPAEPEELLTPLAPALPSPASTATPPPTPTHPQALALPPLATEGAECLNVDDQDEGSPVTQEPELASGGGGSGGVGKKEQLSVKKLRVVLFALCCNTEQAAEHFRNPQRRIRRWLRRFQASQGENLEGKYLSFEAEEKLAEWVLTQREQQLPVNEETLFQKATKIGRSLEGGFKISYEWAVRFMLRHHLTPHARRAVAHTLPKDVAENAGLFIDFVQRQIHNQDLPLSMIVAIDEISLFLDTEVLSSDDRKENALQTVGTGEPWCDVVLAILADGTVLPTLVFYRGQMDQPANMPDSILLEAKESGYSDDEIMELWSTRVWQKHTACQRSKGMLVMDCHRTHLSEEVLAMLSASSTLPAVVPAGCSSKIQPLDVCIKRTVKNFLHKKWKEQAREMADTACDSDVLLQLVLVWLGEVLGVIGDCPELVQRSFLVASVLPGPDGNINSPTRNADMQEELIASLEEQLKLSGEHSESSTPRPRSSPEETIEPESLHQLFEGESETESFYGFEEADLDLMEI
Chain of UniProt O94806 (O94806 whole entry, looked up): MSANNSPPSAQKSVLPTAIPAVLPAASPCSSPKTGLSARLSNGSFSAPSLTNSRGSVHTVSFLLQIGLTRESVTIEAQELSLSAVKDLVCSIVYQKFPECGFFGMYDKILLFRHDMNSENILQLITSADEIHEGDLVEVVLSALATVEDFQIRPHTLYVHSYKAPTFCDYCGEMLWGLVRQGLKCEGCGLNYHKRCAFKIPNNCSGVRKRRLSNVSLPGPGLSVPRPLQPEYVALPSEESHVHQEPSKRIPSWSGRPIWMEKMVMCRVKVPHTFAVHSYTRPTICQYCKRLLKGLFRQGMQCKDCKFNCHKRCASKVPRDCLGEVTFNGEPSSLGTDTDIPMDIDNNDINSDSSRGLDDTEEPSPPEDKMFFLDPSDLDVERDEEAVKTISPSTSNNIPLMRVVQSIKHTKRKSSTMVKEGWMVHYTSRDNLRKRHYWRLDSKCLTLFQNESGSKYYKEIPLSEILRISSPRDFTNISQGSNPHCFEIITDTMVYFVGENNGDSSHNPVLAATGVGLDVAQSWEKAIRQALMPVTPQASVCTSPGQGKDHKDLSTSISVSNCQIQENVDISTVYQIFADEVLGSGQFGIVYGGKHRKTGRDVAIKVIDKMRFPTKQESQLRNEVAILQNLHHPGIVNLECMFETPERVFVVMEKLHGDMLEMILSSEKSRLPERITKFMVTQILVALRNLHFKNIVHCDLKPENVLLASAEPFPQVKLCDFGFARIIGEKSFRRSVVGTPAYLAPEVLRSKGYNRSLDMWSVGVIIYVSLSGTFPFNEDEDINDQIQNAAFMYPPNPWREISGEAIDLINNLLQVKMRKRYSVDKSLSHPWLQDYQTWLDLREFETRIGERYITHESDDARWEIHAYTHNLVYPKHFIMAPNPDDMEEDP
Chain of UniProt Q14289 (Q14289 whole entry, looked up): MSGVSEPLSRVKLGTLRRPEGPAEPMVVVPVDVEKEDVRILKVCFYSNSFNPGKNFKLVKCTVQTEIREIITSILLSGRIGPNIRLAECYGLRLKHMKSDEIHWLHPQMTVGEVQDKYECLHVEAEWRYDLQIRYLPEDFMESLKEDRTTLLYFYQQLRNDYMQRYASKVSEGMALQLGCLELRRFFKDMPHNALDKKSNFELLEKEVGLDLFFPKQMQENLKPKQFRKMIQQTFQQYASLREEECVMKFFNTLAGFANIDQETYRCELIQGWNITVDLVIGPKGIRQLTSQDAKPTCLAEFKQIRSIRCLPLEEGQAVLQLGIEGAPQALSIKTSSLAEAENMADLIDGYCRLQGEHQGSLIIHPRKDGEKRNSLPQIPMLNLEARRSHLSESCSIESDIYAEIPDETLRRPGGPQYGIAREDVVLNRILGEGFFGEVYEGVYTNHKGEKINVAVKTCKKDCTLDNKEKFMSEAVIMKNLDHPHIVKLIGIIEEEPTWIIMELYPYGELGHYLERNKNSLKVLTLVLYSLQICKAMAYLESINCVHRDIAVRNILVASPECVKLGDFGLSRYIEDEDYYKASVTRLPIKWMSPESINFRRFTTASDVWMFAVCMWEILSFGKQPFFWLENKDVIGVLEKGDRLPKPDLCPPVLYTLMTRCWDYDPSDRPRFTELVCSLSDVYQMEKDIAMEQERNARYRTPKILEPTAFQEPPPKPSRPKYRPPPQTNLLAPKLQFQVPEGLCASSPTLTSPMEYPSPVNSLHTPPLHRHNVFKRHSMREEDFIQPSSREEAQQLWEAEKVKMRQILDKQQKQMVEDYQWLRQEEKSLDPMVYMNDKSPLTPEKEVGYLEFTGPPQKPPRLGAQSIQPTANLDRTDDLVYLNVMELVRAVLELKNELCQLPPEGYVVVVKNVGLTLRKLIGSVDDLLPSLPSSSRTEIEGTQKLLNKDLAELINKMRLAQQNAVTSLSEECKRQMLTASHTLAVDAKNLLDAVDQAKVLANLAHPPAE
Chain of UniProt Q15173 (Q15173 whole entry, looked up): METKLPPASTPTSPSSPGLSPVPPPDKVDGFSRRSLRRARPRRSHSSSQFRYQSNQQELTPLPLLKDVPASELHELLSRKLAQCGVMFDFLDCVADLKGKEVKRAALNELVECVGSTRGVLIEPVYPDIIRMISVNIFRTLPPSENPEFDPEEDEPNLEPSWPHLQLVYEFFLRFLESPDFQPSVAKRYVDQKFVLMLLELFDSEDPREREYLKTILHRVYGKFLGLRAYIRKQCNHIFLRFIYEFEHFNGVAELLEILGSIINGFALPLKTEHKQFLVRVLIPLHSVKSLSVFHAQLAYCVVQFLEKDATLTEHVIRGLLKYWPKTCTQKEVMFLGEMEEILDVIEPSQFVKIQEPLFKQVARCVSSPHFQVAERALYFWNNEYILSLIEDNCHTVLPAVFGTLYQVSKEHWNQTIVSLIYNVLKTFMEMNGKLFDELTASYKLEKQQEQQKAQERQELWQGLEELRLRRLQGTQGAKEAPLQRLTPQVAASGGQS
Chain of UniProt P41247 (P41247 whole entry, looked up): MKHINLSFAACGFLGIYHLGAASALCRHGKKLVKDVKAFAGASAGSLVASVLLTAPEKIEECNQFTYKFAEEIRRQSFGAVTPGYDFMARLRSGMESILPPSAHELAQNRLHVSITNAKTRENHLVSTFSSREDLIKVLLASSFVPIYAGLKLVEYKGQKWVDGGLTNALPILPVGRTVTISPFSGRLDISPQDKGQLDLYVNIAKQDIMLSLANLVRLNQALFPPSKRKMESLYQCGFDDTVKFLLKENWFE
Chain of UniProt Q8TCG2 (Q8TCG2 whole entry, looked up): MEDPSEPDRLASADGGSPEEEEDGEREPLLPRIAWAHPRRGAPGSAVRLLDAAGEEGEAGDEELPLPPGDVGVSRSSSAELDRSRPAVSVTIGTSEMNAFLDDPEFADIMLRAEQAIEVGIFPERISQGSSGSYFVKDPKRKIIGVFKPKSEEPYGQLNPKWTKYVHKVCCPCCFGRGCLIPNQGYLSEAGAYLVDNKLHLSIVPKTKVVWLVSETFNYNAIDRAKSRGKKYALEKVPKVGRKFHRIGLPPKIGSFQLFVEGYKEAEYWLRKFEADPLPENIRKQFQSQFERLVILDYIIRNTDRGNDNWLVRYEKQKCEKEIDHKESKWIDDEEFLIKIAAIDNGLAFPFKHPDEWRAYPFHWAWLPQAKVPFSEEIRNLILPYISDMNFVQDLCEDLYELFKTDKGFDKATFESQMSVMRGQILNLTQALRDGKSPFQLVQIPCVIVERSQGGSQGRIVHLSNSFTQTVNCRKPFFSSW
Chain of UniProt P51817 (P51817 whole entry, looked up): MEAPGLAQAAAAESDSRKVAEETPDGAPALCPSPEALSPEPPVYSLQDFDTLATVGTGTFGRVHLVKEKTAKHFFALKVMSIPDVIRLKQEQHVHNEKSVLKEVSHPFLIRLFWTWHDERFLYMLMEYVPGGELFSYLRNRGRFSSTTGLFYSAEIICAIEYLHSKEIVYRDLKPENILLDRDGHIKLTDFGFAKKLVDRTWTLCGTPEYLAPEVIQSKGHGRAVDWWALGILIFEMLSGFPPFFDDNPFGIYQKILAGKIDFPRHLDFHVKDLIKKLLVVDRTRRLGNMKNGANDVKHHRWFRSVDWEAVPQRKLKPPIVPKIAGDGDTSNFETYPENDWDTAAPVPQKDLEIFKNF

Compound in one experiment: C#Cc1cccc(Nc2ncnc3cc(OCCOC)c(OCCOC)cc23)c1 [erlotinib]
The experiment in a line: log2 fold change, soluble protein after heating vs DMSO (PISA); higher = thermal stabilisation; K562 cells, 10 uM, 30 min; active = over 0.2 and 3.5 SD of the protein, either way, in both replicates (recomputed). The method, boiled down:
(§1)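 K562 cells at 2×10^6 cells/mL were treated for 30 min with 10 μM compound, and aliquots were heated for 3 min over 48°C-58°C before pooling. Extraction used PBS with 0.5% NP-40 at 4°C, and soluble protein was the supernatant after 21,000xg for 90 min, measured by TMTpro 16plex LC-MS/MS with channel sums equalised. Thermal stability values, relative to control samples and from duplicates, are log2 fold changes.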
In the case of PPP1R12C (UniProt Q9BZL4), the log2 fold change is -0.13 (inactive).

Turning to PDE4DIP (UniProt E9PS60), the log2 fold change is 0.086 (inactive).

Regarding PI4K2B (UniProt Q8TCG2), the log2 fold change is -0.003 (inactive).

Regarding PPP1R12B isoform 6 (UniProt O60237), the log2 fold change is 0.226 (inactive).

As to POLB (UniProt P06746), the log2 fold change was -0.236 (inactive).

As for PRKD3 (UniProt O94806), the log2 fold change is 0.051 (inactive).

Take PUM1 (UniProt Q14671): the log2 fold change was 0.308 (inactive).

As to PHRF1 (UniProt Q9P1Y6), the log2 fold change was -0.161 (inactive).

Take PTK2B (UniProt Q14289): the log2 fold change was 0.225 (inactive).

Regarding PSMC1 (UniProt G3V4X1), the log2 fold change was 0.149 (inactive).

Take PCID2 (UniProt Q5JVF3): the log2 fold change is 0.086 (inactive).

In the case of POGZ (UniProt Q7Z3K3), the log2 fold change was 0.006 (inactive).

As for PRKX (UniProt P51817), the log2 fold change is 0.169 (inactive).

Consider PTEN isoform 2 (UniProt P60484), for which the log2 fold change is 0.264 (inactive).

As for PPP2R5C isoform 2 (UniProt Q13362), the log2 fold change is -0.012 (inactive).

Regarding PNPLA4 (UniProt P41247), the log2 fold change is 0.426 (inactive).

Turning to PEX5 isoform 4 (UniProt P50542), the log2 fold change was -0.133 (inactive).

For the target PCBP2 (UniProt F8VZX2), the log2 fold change was -0.014 (inactive).

In the case of PHC3 isoform 7 (UniProt Q8NDX5), the log2 fold change is 0.08 (inactive).

With PPP2R5B (UniProt Q15173), the log2 fold change is -0.044 (inactive).

Compound in a further experiment: C/C(=N\NC(=O)C1=CC(=CC=C1)S(=O)(=O)N2CCOCC2)/C3=C(C=CC(=C3)Cl)O
The description is as above. A digest of the protocol: as §1
With PI4K2B (UniProt Q8TCG2), the log2 fold change was -0.008 (inactive).

Regarding PCF11 (UniProt O94913), the log2 fold change is 0.04 (inactive).

As to PRKD3 (UniProt O94806), the log2 fold change was 0.373 (inactive).

With PUM1 (UniProt Q14671), the log2 fold change was 0.035 (inactive).

For the target PTK2B (UniProt Q14289), the log2 fold change was 0.063 (inactive).

Regarding PSD3 (UniProt Q9NYI0), the log2 fold change was -0.022 (inactive).

For the target POGZ (UniProt Q7Z3K3), the log2 fold change is 0.085 (inactive).

For PSMA3 (UniProt H0YJ03), the log2 fold change was -0.698 (active).

PKM isoform 2 (UniProt P14618): the log2 fold change is -0.004 (inactive).

Consider PGK2 (UniProt P07205), for which the log2 fold change was -0.055 (inactive).

For PNPLA4 (UniProt P41247), the log2 fold change was 0.13 (inactive).

For the target PEX5 isoform 4 (UniProt P50542), the log2 fold change is -0.143 (inactive).

In the case of PRR14L (UniProt Q5THK1), the log2 fold change is -0.168 (inactive).

Turning to PPP2R5B (UniProt Q15173), the log2 fold change was 0.039 (inactive).

Turning to PUF60 isoform 2 (UniProt Q9UHX1), the log2 fold change was 0.242 (inactive).
